Screening results as filed in PubChem.
Tau fluor counter: Counterscreen qHTS for Inhibitors of Tau Fibril Formation, Fluorescence Polarization; AID 1463, 2008; Potency, µM (doses to about 57.7 µM), for inactives: at the top dose activity change, negative = decrease; tau K18 P301L Alexa594 fluorescence, heparin fibrillization; hit rate 0.93% among 280,000; further: nearly all actives have a fitted effect of over 55% in size
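Human K18 P301L tau (15 uM unlabeled plus 0.24 uM Alexa 594-labeled, final) in 100 mM sodium acetate pH 7 was mixed with compound and 20 uM heparin and incubated 6 hr at 37 C.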
Tau FP inhib: qHTS for Inhibitors of Tau Fibril Formation, Fluorescence Polarization | Potency, µM (highest dose often 57.7 µM), for the others: at the highest dose activity, negative = inhibition, usual class: inhibitors | Microtubule-associated protein tau (Homo sapiens), P10636 | hit rate 0.39% among 280,000 | K18 P301L tau heparin fibrillization, Alexa594 FP, 6 h; further: nearly all actives have a fitted effect of over 55% in size
Target sequence (P10636 561-689 P618L limits assumed): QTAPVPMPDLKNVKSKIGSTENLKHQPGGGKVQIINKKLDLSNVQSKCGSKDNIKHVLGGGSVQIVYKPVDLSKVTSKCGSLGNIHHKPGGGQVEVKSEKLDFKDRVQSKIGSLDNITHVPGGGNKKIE
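Quantitative HTS format: compounds meet 15 uM recombinant K18 P301L tau and Alexa 594-tau tracer in 100 mM sodium acetate pH 7; 20 uM heparin triggers fibrillization at 37 C over 6 hr; FP gives the signal.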
NPSR antagonist: qHTS Assay for Antagonists of the Neuropeptide S Receptor: cAMP Signal Transduction; Potency, µM (doses to about 38.3 µM), for the others: at the top dose activity change, negative = inhibition, most hits filed as inhibitors; Q6W5P4; hit rate 1% among 220,000; CHO-NPSR cells, cAMP TR-FRET, antagonist mode; further: nearly all actives have a fitted effect of over 50% in size
Target sequence (Q6W5P4 whole entry, looked up): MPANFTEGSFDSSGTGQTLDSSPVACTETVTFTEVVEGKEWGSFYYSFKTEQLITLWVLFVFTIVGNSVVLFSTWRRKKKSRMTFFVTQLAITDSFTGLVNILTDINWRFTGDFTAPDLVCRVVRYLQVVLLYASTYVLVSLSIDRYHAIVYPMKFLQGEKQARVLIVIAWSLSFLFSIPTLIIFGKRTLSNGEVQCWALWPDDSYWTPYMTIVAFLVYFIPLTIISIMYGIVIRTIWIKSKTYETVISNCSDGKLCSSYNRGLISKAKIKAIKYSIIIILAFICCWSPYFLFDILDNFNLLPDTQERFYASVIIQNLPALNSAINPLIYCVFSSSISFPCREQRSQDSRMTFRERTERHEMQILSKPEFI
ALDH1A1 block: qHTS Assay for Inhibitors of Aldehyde Dehydrogenase 1 (ALDH1A1); Aldehyde dehydrogenase 1A1 (Homo sapiens), P00352; Purified ALDH1A1, NADH fluorescence, propionaldehyde substrate; Potency, µM (series often up to 75.3 µM), for inactives: at the highest dose activity, negative = inhibition, hits mostly inhibitors; hit rate 7.3% among 220,000; AID 1030, 2008; active means well fitted inhibition curve with a large enough effect, not every such curve was filed as active; inconclusive means small, poorly fitted or top-dose-only effect, or another doubt; inactive means no such curve, though single readings can be large or run the other way;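 further: plate controls were no enzyme wells and a reference inhibitor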
Tau ThT inhib: qHTS for Inhibitors of Tau Fibril Formation, Thioflavin T Binding. Microtubule-associated protein tau (Homo sapiens), P10636. recombinant tau K18 P301L (four-repeat tau fragment), heparin-induced fibrillization, ThT fluorescence. Potency, µM (top dose mostly 57.4 µM), without a hit: top-dose activity, negative = inhibition, usual class: inhibitors. hit rate 2.1% among 270,000. AID 1460, 2008; further: nearly all actives have a fitted effect of over 55% in size
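Aggregation was driven by heparin (20 uM final) acting on recombinant tau […] bearing P301L in 100 mM sodium acetate pH 7; fibrils were detected with Thioflavin T.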
HPGD block: qHTS Assay for Inhibitors of HPGD (15-Hydroxyprostaglandin Dehydrogenase) | purified HPGD, NADH fluorescence kinetic, PGE2 substrate | Potency, µM, without a hit: at the top dose activity change, negative = inhibition, usual class: inhibitors | hit rate 4.3% among 150,000 | AID 894, 2007; active means well fitted inhibition curve with a large enough effect, not every such curve was filed as active; inconclusive means small, poorly fitted or top-dose-only effect, or another doubt; inactive means no such curve, though single readings can be large or run the other way
Target sequence (P15428 whole entry, looked up): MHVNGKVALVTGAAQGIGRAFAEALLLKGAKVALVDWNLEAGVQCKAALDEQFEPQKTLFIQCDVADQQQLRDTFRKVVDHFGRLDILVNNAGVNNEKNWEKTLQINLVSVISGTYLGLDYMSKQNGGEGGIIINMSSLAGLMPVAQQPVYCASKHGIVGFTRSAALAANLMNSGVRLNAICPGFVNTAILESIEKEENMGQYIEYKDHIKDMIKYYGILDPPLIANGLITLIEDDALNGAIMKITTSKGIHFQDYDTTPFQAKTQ
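NADH formation kinetics: reaction with 30 uM PGE2 and 1 mM NAD+ (final), 20 nM enzyme, Tris-HCl pH 8 with Tween 20, after 15 min compound preincubation at room temperature. Fluorescence change, last versus first of five reads.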
Active calls of the source: *; u = inconclusive; x = not tested or not shown; [ ] = another dose, or the depositor's remark. Sampled rows, rich in hits. Any-hit rate of the full collection: about 9.5%. Unless noted, the call rests on the fitted dose curve; in most records, active means well fitted curve in the direction sought with a large enough effect; inconclusive means small, poorly fitted or top-dose-only effect, or another doubt; inactive means no such curve, though single readings can be large; an effect the other way counts as inactive or inconclusive. Unless noted, on the % scale 0 is the no-effect control and ±100 the full control effect; potency means the concentration at half of the fitted maximal effect.

SMILES	Tau fluor counter	Tau FP inhib	NPSR antagonist	ALDH1A1 block	Tau ThT inhib	HPGD block
Nc1cc(=O)nc(SCC(=O)Nc2ccc(F)cc2)n1-c1ccc(Cl)cc1	-13.4%	-2.0%	x	x	-8.2%	x
COC(=O)C/C=C\[C@@H](C)[C@@H]1C=C[C@H](OC(C)=O)[C@H](COC(C)=O)O1	-1.4%[11.6 µM]	0.6%[11.6 µM]	x	-8.9%[13.5 µM]	-4.2%[11.5 µM]	x
COC(=O)CCC(=O)OC1(C)C(=O)C2=CN(C(CO)CO)C(c3ccc(OC)cc3)=CC2=C(Br)C1=O (stereo not drawn)	-21.0%[11.6 µM]	u	-1.4%	-5.3%[13.5 µM]	3.98µM*	0.6%
Cc1ccc(CNc2nc(-c3cccs3)nc3ccccc23)cc1	u	39.8µM*	-23.1%	u	-13.8%	u
CC1CCCC(NC(=O)CCCn2c(=S)[nH]c3ccccc3c2=O)C1C (stereo not drawn)	-8.4%	-5.0%	-10.1%	-1.3%	2.4%	x
Cc1ccc(-c2n[nH]c(=S)n2/N=C/c2cccn2C)cc1	-8.7%	1.1%	-23.1%[46.1 µM]	-16.2%	-8.6%	8.91µM*
CC(CNC(=O)c1ccc2nc(CCc3ccccc3)oc2c1)c1ccccc1 (stereo not drawn)	-4.9%	-3.0%	x	x	-9.9%	x
CCC(=O)Nc1nc(CC(=O)Nc2ccccc2OC)cs1	0.7%	-7.9%	-9.1%[46.1 µM]	2.9%	-0.9%	-6.9%
COc1ccc(CNC(=O)CN(C(=O)Cn2nnc(-c3ccccc3F)n2)c2ccc(C)cc2)cc1	-25.7%	-9.5%	19.8%	8.91µM*	-11.0%	x
CCOc1ccc(Nc2cc(C)nc3nc(Cc4ccc(Cl)cc4)nn23)cc1	1.6%	-1.9%	x	x	-1.0%	x
COC(=O)c1cnn(-c2cc(Oc3ccccc3)ncn2)c1N	-4.9%	-7.8%	1.9%[46.1 µM]	u	-2.5%	x
CC(C)Oc1cccc(C(=O)C2CCCN(Cc3ccc4nonc4c3)C2)c1 (stereo not drawn)	-17.5%	-3.4%	58.3%	u	-16.6%	x
O=C(COc1ncnc2ccc(Br)cc12)Nc1ccc(N2CCOCC2)cc1	-24.3%	13.3%	-17.1%[46.1 µM]	-7.0%	-18.6%	-3.5%
c1ccc(Nc2cccc(Nc3ccccc3)c2)cc1	11.2µM*[quencher]	-1.2%	-26.6%	u	u	7.8%
N#CCc1c(C#N)c(N)nc(N2CCN(C=O)CC2)c1C#N	-2.3%	-0.8%	8.6%	7.08µM*	-6.0%	x
C=CCc1c(C)nc(SC)nc1Nc1ccc(C(C)=O)cc1	-5.8%	-10.3%	-24.7%[46.1 µM]	8.91µM*	u	-29.6%
Cc1oc2c(c1C(=O)c1ccccc1)C(=O)C(=O)c1ccccc1-2	-22.1%	u	u	-7.7%	7.94µM*	u
COC(=O)[C@H](CCCN=C(N)N)NC(=O)CCCc1c(-c2ccccc2)[nH]c2c(F)cc(F)cc12	u	1.9%	x	-8.2%	-10.5%	-11.6%
CCOP(=O)(OCC)C(C)(C)NC(=O)c1cc([N+](=O)[O-])cc([N+](=O)[O-])c1	-7.4%	-1.2%	-6.1%[46.1 µM]	-9.1%	-12.7%	-3.4%
CC1=C(C(=O)OC(C)C)C2(O)C(=O)c3ccccc3C2(O)N1 (stereo not drawn)	-23.2%	u	3.5%[46.1 µM]	12.6µM*	7.08µM*	-11.3%
Cc1ccc(CSc2ncn(-c3ccccc3)n2)cc1	-8.8%	-17.3%	-16.9%[46.1 µM]	15.8µM*	-0.8%	20µM*
CCOC(=O)COc1ccc(CC)cc1C(=O)c1ccn2nc(-c3ccccc3)cc2n1	-19.4%	-8.3%	x	x	-18.1%	x
O=C(NCCO)C(=O)NCC1OCCCN1S(=O)(=O)c1cccs1 (stereo not drawn)	18.7%	7.2%	2.9%	17.8µM*	15.6%	-4.3%
CSc1ccc(/C=N/N2CCN(C)CC2)cc1	-0.6%	4.7%	7.7%	1.0%	-9.3%	x
CCOC(=O)c1c(NC(=O)c2ccco2)sc(C(=O)N2CCCC2)c1C	-15.9%	4.4%	-29.9%[46.1 µM]	u	-19.0%	14.1µM*
SMILES	Tau fluor counter	Tau FP inhib	NPSR antagonist	ALDH1A1 block	Tau ThT inhib	HPGD block
C=C1C=C(Br)C2(OCCCO2)[C@H]2OC12 (stereo partly drawn)	-11.6%[11.6 µM]	-9.4%[11.6 µM]	x	8.6%[13.5 µM]	-7.8%[11.5 µM]	x
CCN(CC)c1ccc(/C=C/C(=O)C2C(=O)C=C(C)OC2=O)cc1 (stereo not drawn)	6.31µM*[fluorescent]	u	-17.6%	17.8µM*	3.16µM*	x
N#CC1=C(N)SC(N)=C(C#N)C1c1ccnc2ccccc12	-25.1%	u	-5.8%[46.1 µM]	u	28.2µM*	15.8µM*
O=C(Nc1cccc(F)c1)N1CCC2(CC1)CCN(C(=O)c1cccc(F)c1)CC2	x	x	x	-14.2%	x	-8.3%
Nc1c(C(=O)Nc2cccc(F)c2)c2ccccn2c1C(=O)c1ccccc1	-11.6%	-19.7%	x	x	10.9%	x
COc1cccc(C(=O)NCc2ccc3c(c2)cc(C)n3C)c1	-3.4%	0.4%	-24.3%	u	-14.0%	x
COc1ccccc1C1CC(=O)Oc2cc(O)ccc21 (stereo not drawn)	-22.5%[81.3 µM]	-1.7%[81.3 µM]	x	u	-10.6%[81.4 µM]	-6.6%
CCc1ccc(NC(=O)CC2C(=O)Nc3c2c(=O)n(C)c(=O)n3C)cc1 (stereo not drawn)	0.5%	-2.2%	-8.3%[46.1 µM]	100µM*	-10.2%	-19.0%
O=C(Nc1cccc(F)c1)C1CCN(c2nnnn2-c2ccccc2)CC1	-10.7%	-12.5%	-21.1%[46.1 µM]	22.4µM*	3.8%	-10.1%
O=C(NCc1ccco1)c1nc2c(nnn2Cc2ccccc2Cl)c(=O)[nH]1	-8.2%	-7.9%	-13.9%[46.1 µM]	-1.5%	-0.1%	14.1µM*
CN=C(C)/C(C(=O)OC)=C(/O)c1ccc(Cl)cc1Cl	-15.8%	-5.1%	-31.8%	-1.6%	-14.4%	x
CCOC(=O)N1CCC2(CC1)C(C#N)=C(N)OC1=C2C(=O)CC(C)C1 (stereo not drawn)	-6.3%	-6.5%	-3.8%[46.1 µM]	-2.2%	-8.3%	7.0%
O=C(CSc1c[nH]c2ccccc12)NCC1CCCO1 (stereo not drawn)	6.3%	-0.1%	u	-4.8%	0.1%	3.98µM*
CCOC(=O)C1CCCN(C(=O)c2ccc3c(c2)OCO3)C1 (stereo not drawn)	7.8%	12.8%	-1.6%[46.1 µM]	u	4.9%	10µM*
CN(C)C(=O)c1ccc(-c2nc(NCc3cccs3)c3ccccc3n2)cc1	u	-7.2%	x	1.1%	-4.4%	15.8µM*
